Screening data as filed in PubChem.
Compounds with a hit are over-represented: about 2.9% of the library has one in this group of screens.
KLK7 zymogen act: proKLK7 (human) activation, primary screen. 370,000 compounds, 0.9% hits. activation, % at 7 µM. P49862. purified proKLK7, EDANS-DABCYL substrate fluorescence; 100% is mature enzyme control, 0% vehicle;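 active = activation above the mean of all tested compounds plus 3 SD, computed per campaign excluding outliers beyond control limits, cut at about 13% in these data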
ADAM17 inh: inhibits human ADAM17; P78536; recombinant ADAM17, EDANS/DABCYL FRET peptide cleavage; inhibition, % at 6.95 µM; 370,000 compounds, 0.83% hits;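 active = inhibition above the mean of compounds lying between control limits plus 3 SD, set per campaign, cut at about 8.5% in these data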
PLCg1 inh: PLC-gamma1 (human) inhibition, primary screen; purified PLC-gamma1, fluorogenic substrate, fluorescence; inhibition, % at 12.2 µM; 370,000 compounds, 0.84% hits; in the data active = inhibition above about 9.5%
ADAM10 inh: ADAM10 inhibition, QFRET primary screen; recombinant ADAM10, EDANS/DABCYL FRET peptide cleavage, 3 h; inhibition, % at 7 µM; 370,000 compounds, 0.62% hits; AID 720582;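 active = inhibition above a per-campaign cutoff equal to the mean of compounds falling between control-based bounds plus 3 SD, cut at about 20% in these data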
PLCb3 inh: inhibitors of human phospholipase C beta3 | Q01970 | Purified PLC-beta3, fluorogenic substrate, fluorescence | inhibition, % at 12.2 µM | 370,000 compounds, 0.18% hits | AID 720704; in the data active = inhibition above about 11%
ADAM10 ctr: counter-screen for ADAM17 exosite inhibitors: inhibitors of human ADAM10; shares compounds with ADAM17 inh; recombinant ADAM10, EDANS/DABCYL FRET peptide cleavage, 3 h; inhibition, % at 6.95 µM; 2,900 compounds, 47% hits; AID 743256;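 active = mean inhibition over the triplicate runs exceeds the activity threshold set in the earlier primary screen, cut at about 20% in these data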
ADAM17 confirm: confirmation of inhibitors of human ADAM17. shares compounds with ADAM17 inh. AID 743257. recombinant ADAM17, EDANS/DABCYL QFRET peptide cleavage. 2,900 compounds, 65% hits. inhibition, % at 6.95 µM;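 active = mean inhibition across replicates above the hit cutoff set in the primary screen, cut at about 8.5% in these data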
A number is an active result; n = inactive; x = no result given.

SMILES	KLK7 zymogen act	ADAM17 inh	PLCg1 inh	ADAM10 inh	PLCb3 inh	ADAM10 ctr	ADAM17 confirm
Clc1ccc(-n2c(SCc3cccc4ccccc34)nnc2-c2ccccn2)cc1	n	11	n	n	n	27	14
Cn1nc(-c2ccccc2)c(CSc2ccccc2)c1Cl	n	9.3	n	n	n	n	9.3
C/C(=N\NC(=O)CNC(=O)C(c1ccccc1)c1ccccc1)c1ccc(C(C)(C)C)cc1	n	10	n	n	n	n	n
Cc1ccc(-n2c(SCC(=O)NNC(=S)Nc3ccccc3)nc3ccccc3c2=O)cc1	n	12	n	n	n	37	11
CCCCOc1ccc(NC(=O)CN2CCN(Cc3ccccc3)CC2)cc1	n	8.8	n	n	n	n	n
CCCCc1c(-c2ccccc2OC)ncn1Cc1ccccc1Cl	n	n	n	n	n	x	x
O=C(CSc1ccc(-c2ccco2)nn1)c1ccc(F)cc1	n	9.4	n	n	n	n	n
COC(=O)[C@]12C[C@H](CC(=O)NCC34CC5CC(CC(C5)C3)C4)C(=O)N(CCc3ccc(OC)c(OC)c3)C1=C[C@H](C(C)C)O[C@@H]2C1CC1	n	n	n	n	n	x	x
COCCNC(=O)C1(C)CCN(C(=O)c2cc(-c3ccccc3)cs2)C1 (stereo not drawn)	n	n	n	n	n	x	x
C[C@H](CO)N1C[C@H](C)[C@@H](CN(C)S(=O)(=O)c2ccc(F)cc2)Oc2c(NC(=O)c3ccncc3)cccc2C1=O	n	10	n	n	n	n	n
C=CC[C@@H](CC(=O)N[C@H](CO)Cc1ccccc1)C(=O)N[C@H](COC(=O)[C@@H](CC=C)Cc1ccc(F)cc1)C(C)(C)C	n	8.7	n	n	n	33.6	19.2
COc1ccc(CC(=O)NCC2CCCN(Cc3ccc(F)c(OC)c3)C2)cc1 (stereo not drawn)	n	n	n	n	n	x	x
NS(=O)(=O)c1ccc(NCc2cc(Cl)ccc2OCc2ccc(F)cc2)cc1	n	9.3	n	n	n	n	12
COc1ccc(Nc2nc(C)c(-c3ccccc3)s2)cc1	n	9.1	n	n	n	n	n
COC(=O)[C@]12C[C@H](CC(=O)N3CCCC3)C(=O)N(Cc3ccco3)C1=C[C@H](C(C)C)O[C@@H]2C1CC1	n	n	n	n	n	x	x
CN(C)CCNc1ccc2nnn3c4ccc(O)cc4c(=O)c1c23	n	n	n	n	n	x	x
CN(C)c1ccc(N=Nc2ccccc2C(=O)OCC(=O)N2CCCCCC2)cc1	n	13	n	n	n	n	8.7
COc1ccccc1N(Cc1ccccc1)S(=O)(=O)c1cccc(C(=O)Nc2cc(C)ccn2)c1	n	9.0	n	n	n	n	n
Cc1cc(C)cc(C(=O)OCCCN(C)C2CN(Cc3cn(Cc4ccccc4F)nn3)S(=O)(=O)C2)c1 (stereo not drawn)	n	n	n	n	n	x	x
CCCCCCCCN1C(=O)[C@@H](CC(=O)NCc2cccc3ccccc23)C[C@@]2(C(=O)OC)C1=C[C@H](C(C)(C)C)O[C@@H]2C	n	n	n	n	n	x	x
COc1cccc(CN2C(=O)[C@@H]3Cc4c([nH]c5ccccc45)C(C)(C)N3C2=O)c1	n	8.7	n	n	n	n	14
COC1=CC(=O)OC(c2cccc(C(F)(F)F)c2)C1 (stereo not drawn)	n	n	n	n	n	x	x
COc1cc(NC(=O)Cn2nnc(-c3ccccc3N)n2)cc(OC)c1	n	9.6	n	n	n	n	n
CC(Sc1nc2ccccc2s1)C(=O)N(C)Cc1ccccc1 (stereo not drawn)	n	8.8	n	n	n	n	n
O=C(c1cccs1)n1ccc2ccc(-c3ccc4ccn(Cc5ccccc5)c4c3)cc21	n	n	n	n	n	x	x
SMILES	KLK7 zymogen act	ADAM17 inh	PLCg1 inh	ADAM10 inh	PLCb3 inh	ADAM10 ctr	ADAM17 confirm
CCC1(CC)SCCNC1=O	n	9.1	n	n	n	n	n
C[C@H](O)[C@@H]1C(=O)N2CCc3c([nH]c4c(-c5ccccc5)cccc34)[C@@H]2C[C@@H]1N(C)C(=O)NC1CCCCC1	n	n	n	n	n	x	x
O=C(Nc1cccc(Cl)c1)c1ccc(OC(=S)N2CCOCC2)cc1	n	n	n	n	n	x	x
COc1ccc(CC(N)c2csc(Nc3cccc(OC)n3)n2)cc1 (stereo not drawn)	n	n	n	n	n	x	x
COc1ccccc1CCC[C@H](CCS(=O)(=O)C(C)C)CC1CCCCC1	n	n	n	n	n	x	x
COc1ccc(NC(=O)CN(C)C(=O)c2cc(-c3ccco3)nc3ccccc23)cc1	n	n	n	n	n	x	x
CCN(C(=O)[C@@H](C)[C@@H](O)c1ccc(C(C)=O)cc1)c1ccccc1	n	n	n	n	n	x	x
CC(=O)Oc1ccc(N2C(=O)C3C4C=CC(O4)C3C2=O)cc1 (stereo not drawn)	n	9.8	n	n	n	n	17
Cc1ccc(CNC(=O)Cn2ccc3cc(S(=O)(=O)N4CCCCCC4)ccc32)cc1	n	8.8	n	n	n	n	n
COc1ccc(CC(=O)NC(=S)Nc2ccc(S(=O)(=O)NC(C)(C)C)cc2)cc1	n	9.9	n	n	n	32	15
CCCNC(=O)C(Cc1cccc(OC)c1)NC(=O)c1ccc(C#N)cc1 (stereo not drawn)	n	n	n	n	n	x	x
Cc1cccc(NC(=O)c2cccc(S(=O)(=O)N3CCc4ccccc4C3)c2)n1	n	n	n	n	n	x	x
COc1ccc(NS(=O)(=O)c2cc(NC(=O)CCSc3ccccc3)ccc2OC)cc1	n	10	n	n	n	42	22
Cc1cnn(CCC(=O)NNC(=S)Nc2ccccc2)c1	n	12	n	n	n	n	n
O=C(COc1ccccc1Br)NCCc1nc2ccccc2[nH]1	n	8.9	n	n	n	n	n
O=C(/C=C/c1ccc2c(c1)OCO2)c1ccc(O)cc1O	n	9.3	n	n	n	n	n
O=C(CN1C(=O)NC2(CCCC2)C1=O)NNC(=O)c1ccccc1	n	n	n	n	n	x	x
Cc1ccc(OCCC(=O)OCC(=O)Nc2ccc(C)c(S(=O)(=O)N3CCOCC3)c2)cc1	n	9.1	n	n	n	n	n
Cc1cccc(N2CCN(S(=O)(=O)c3c(C)[nH]c(C)c3C(=O)N3CCCC3)CC2C)c1 (stereo not drawn)	n	n	n	n	n	x	x
CCOC(=O)[C@]12CCCC=C1N(CCc1ccc(Cl)cc1)C(=O)[C@@H]2CC(=O)NCCC(C)C	n	n	n	n	n	x	x
O=C(Oc1ccc(Br)cc1C(=O)/C=C/c1ccccc1F)c1ccco1	n	11	n	n	n	n	n
CN1CCN(c2ccc(C(CC(N)=O)NC(=O)Cc3cccc4ccccc34)cc2[N+](=O)[O-])CC1 (stereo not drawn)	n	n	n	n	n	x	x
Cc1cccc(-c2cccc3c4c([nH]c23)[C@@H]2C[C@H](N(C)C(=O)c3ccco3)[C@H]([C@H](C)O)C(=O)N2CC4)c1	n	n	n	n	n	x	x
CC1=CC2=NC(=O)/C(=C\c3cccn3CCOc3cccc(C)c3)C(=N)N2O1	n	8.7	n	n	n	n	n
Cc1ccc(CN2C(=O)[C@H]3Cc4c([nH]c5ccccc45)C(C)(C)N3C2=O)cc1	n	12	n	n	n	n	12
